Legend:
Assay in all cases: log2 ratio of Biotin-Ahx-Ub-VS probe labelling (fragment/DMSO); higher = less target engagement (more negative = stronger competition), active = hit call of the paper (q ≤ 0.05, log2 ratio ≤ -1)
Settings in all cases: compound concentration: 200 uM; treatment time: 3 h
[1] = biological target: T1, USP19 (UniProt O94966)
T1 sequence (whole entry): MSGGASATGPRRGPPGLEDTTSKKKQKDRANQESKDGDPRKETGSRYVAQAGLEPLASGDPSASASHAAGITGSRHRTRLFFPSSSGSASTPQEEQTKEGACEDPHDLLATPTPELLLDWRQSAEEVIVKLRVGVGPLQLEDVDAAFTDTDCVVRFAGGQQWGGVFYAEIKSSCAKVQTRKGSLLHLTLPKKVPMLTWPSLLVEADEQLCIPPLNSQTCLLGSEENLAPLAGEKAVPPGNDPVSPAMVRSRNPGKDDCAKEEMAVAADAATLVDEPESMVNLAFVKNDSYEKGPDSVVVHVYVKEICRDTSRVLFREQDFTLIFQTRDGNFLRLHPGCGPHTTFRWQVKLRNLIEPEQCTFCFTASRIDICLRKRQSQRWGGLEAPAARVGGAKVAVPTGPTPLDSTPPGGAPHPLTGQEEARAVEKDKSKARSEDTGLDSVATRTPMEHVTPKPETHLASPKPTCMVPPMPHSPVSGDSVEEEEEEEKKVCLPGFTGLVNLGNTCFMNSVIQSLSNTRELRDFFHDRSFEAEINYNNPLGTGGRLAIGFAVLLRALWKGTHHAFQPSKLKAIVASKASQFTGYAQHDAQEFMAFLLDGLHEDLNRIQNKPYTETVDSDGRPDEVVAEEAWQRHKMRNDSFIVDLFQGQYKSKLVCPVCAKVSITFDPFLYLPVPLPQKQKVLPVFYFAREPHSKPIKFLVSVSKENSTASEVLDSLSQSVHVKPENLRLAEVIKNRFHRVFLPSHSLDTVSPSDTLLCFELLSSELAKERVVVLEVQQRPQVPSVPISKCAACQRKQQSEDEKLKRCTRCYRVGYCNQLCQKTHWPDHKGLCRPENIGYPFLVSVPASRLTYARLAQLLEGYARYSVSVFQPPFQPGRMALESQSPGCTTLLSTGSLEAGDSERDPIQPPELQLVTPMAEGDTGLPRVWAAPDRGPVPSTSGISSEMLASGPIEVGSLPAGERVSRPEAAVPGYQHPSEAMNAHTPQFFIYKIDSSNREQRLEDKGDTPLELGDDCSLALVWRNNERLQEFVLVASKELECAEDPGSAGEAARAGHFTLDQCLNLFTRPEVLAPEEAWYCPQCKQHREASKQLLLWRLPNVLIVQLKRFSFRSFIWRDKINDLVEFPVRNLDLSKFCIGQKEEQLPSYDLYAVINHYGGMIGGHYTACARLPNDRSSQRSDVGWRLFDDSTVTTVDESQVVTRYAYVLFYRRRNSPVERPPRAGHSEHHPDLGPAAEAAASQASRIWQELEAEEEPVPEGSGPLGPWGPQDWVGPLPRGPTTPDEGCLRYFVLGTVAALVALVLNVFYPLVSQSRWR
Summary of the method: (§1)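 Triplicate samples of HEK293T lysate, 495 µg each, received fragment at 200 µM or vehicle for 3 h, followed by Biotin-Ahx-Ub-VS (0.5 µM final) for 1 h. After NeutrAvidin enrichment of labelled DUBs and LysC/trypsin digestion, peptides were run by diaPASEF LC-MS/MS. The values are average log2 fragment/vehicle ratios from global-median-normalised Spectronaut label-free quantities, tested by unpaired t-test on proteins having ≥2 unique peptides.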

[2] = biological target: T2, USP22 (UniProt Q9UPT9)
T2 sequence (whole entry): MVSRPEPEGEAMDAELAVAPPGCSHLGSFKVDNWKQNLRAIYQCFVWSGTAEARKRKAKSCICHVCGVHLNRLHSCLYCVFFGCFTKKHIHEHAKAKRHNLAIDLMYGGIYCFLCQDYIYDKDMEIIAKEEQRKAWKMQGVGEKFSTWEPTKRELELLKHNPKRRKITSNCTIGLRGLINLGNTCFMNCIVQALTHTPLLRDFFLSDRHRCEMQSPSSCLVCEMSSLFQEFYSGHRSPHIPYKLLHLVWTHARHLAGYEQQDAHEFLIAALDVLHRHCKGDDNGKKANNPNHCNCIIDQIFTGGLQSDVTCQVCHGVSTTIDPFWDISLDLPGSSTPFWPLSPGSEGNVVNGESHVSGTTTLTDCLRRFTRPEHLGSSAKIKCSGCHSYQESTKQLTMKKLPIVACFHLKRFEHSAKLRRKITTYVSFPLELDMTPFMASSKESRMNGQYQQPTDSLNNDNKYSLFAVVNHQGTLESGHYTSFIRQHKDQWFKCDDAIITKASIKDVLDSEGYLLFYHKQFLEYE
Summary of the method: as §1

[3] = biological target: USP24 (UniProt Q9UPU5)
Chain of USP24 (Q9UPU5 whole entry): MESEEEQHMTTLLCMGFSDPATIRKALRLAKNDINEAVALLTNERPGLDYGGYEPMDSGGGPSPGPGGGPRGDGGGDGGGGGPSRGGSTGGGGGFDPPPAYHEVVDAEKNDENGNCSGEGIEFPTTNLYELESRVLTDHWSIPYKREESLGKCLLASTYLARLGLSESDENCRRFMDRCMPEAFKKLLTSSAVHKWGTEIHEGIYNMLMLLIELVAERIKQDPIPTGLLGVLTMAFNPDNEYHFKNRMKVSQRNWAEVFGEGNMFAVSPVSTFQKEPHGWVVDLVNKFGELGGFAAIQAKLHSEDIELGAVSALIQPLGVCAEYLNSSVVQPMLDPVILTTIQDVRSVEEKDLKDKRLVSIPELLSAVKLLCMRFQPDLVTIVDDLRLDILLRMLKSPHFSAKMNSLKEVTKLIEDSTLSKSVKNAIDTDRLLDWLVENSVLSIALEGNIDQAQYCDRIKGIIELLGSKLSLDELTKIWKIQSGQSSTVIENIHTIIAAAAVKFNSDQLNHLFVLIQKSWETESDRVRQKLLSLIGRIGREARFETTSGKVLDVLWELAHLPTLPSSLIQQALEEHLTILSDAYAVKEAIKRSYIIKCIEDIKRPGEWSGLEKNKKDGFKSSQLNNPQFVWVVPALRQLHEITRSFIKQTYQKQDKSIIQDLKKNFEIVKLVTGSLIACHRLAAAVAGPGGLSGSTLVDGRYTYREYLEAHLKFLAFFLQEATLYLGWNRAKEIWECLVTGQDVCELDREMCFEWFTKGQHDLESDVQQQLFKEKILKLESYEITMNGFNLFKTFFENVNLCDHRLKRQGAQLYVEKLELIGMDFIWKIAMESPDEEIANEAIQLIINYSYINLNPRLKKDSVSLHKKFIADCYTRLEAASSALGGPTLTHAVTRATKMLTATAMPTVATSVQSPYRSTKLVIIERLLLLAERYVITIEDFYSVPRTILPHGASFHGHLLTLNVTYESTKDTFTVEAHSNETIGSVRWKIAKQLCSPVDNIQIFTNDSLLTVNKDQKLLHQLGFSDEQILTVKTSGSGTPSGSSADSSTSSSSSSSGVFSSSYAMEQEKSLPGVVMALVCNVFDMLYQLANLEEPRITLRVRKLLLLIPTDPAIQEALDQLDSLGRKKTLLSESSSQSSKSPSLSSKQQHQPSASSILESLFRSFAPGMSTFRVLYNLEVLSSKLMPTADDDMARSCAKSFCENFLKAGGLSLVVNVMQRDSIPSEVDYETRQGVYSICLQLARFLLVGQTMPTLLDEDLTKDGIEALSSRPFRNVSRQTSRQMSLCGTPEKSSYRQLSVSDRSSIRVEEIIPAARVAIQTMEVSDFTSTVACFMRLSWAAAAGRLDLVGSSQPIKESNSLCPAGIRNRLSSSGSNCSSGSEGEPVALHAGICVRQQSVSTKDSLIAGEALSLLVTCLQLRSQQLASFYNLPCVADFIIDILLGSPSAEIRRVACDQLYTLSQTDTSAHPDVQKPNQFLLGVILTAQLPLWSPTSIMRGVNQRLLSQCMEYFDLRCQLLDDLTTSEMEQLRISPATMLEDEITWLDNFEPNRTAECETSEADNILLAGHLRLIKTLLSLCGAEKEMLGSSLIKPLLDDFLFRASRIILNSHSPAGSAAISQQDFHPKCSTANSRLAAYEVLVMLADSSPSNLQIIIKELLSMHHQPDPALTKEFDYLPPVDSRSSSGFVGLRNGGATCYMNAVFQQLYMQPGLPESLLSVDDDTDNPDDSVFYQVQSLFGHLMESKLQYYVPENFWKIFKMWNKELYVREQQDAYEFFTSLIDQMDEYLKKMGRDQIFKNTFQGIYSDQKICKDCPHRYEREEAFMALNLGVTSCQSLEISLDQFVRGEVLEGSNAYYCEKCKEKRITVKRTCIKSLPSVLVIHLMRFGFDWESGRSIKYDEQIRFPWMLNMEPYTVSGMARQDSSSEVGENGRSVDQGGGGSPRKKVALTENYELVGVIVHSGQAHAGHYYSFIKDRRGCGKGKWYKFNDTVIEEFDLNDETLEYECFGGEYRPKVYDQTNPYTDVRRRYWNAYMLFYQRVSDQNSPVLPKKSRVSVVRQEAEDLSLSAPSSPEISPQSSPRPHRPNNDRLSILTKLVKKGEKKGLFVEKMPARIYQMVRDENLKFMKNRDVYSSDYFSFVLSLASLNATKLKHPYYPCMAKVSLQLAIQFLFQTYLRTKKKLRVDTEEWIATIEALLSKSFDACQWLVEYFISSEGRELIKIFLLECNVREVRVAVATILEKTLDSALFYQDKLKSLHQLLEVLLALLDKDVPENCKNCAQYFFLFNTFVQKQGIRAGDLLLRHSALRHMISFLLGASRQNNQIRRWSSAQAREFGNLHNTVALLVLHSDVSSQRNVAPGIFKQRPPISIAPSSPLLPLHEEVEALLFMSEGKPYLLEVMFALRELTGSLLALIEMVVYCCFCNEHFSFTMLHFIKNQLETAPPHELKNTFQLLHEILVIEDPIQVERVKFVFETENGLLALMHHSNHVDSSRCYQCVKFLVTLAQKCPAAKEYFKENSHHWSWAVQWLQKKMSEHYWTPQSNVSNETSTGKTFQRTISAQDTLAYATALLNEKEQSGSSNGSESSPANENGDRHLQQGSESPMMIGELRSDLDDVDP
Summary of the method: as §1

[4] = biological target: T3, USP25 (UniProt Q9UHP3)
T3 sequence (whole entry): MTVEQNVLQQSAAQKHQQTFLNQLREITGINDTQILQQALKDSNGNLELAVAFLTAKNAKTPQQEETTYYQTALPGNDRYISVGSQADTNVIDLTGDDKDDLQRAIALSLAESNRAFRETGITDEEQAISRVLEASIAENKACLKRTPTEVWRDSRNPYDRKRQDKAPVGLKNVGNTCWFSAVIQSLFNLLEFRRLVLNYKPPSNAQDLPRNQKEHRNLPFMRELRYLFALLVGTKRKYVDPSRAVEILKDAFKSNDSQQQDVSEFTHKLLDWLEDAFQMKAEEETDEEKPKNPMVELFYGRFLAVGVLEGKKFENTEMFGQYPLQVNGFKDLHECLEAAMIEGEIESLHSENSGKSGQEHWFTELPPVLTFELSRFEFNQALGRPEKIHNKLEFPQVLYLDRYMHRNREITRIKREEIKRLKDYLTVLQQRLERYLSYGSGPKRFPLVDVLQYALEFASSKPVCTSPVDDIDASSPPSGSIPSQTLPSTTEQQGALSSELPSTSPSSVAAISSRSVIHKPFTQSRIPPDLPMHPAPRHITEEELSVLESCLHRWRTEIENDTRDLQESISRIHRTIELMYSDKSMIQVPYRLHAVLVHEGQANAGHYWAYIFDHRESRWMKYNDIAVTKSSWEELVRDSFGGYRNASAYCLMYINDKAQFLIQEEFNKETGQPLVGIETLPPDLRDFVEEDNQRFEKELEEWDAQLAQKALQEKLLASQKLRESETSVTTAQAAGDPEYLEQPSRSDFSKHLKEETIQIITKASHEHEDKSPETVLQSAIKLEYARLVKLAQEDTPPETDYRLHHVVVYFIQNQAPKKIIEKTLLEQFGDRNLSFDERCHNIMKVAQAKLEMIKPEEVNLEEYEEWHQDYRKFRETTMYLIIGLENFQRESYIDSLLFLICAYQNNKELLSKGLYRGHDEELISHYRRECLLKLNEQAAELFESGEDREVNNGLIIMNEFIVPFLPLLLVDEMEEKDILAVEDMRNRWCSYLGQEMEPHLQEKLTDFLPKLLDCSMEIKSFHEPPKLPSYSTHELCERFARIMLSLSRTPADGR
Summary of the method: as §1

[5] = biological target: T4, USP28 (UniProt Q96RU2)
T4 sequence (whole entry): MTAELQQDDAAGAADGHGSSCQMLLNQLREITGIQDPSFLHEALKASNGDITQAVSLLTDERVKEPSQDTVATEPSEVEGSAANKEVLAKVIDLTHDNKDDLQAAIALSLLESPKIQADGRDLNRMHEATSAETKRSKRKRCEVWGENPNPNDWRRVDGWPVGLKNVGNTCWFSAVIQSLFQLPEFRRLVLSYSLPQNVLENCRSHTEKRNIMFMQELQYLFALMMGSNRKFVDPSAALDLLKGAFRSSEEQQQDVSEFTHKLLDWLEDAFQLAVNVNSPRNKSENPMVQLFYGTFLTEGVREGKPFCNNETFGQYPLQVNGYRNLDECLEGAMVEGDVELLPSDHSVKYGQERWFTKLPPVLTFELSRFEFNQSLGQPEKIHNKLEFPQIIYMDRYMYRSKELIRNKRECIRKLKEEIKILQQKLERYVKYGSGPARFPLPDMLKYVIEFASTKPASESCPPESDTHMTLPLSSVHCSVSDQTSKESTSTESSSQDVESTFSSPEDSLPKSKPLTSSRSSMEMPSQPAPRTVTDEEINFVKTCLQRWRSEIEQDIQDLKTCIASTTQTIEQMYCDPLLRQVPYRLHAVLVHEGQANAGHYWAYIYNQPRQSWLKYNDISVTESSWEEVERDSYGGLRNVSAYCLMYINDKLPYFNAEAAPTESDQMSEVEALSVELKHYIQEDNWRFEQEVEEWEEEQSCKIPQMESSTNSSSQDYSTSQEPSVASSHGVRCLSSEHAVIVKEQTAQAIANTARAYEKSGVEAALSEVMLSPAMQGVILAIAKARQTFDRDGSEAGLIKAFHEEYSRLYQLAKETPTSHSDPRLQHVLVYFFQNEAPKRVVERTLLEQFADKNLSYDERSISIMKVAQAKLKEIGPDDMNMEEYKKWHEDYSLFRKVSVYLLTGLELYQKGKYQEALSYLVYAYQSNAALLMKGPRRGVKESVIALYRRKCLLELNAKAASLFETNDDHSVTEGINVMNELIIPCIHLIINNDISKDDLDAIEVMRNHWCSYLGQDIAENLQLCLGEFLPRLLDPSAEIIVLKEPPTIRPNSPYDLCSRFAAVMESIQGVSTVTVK
Summary of the method: as §1

Measured: log2 ratio of Biotin-Ahx-Ub-VS probe labelling

Cc1cc(C2CCCN2C(=O)CCl)nn1C.Cl (stereo not given)
inactive: [1] -0.282 | [2] -0.312 | [3] -0.202 | [4] -0.257 | [5] -0.271

— the supplement of paper PMC11732987, “Enantioselective OTUD7B fragment discovery through chemoproteomics screening and high-throughput optimisation” (Communications Chemistry, 2025)
